HIF-2a block: inhibitors of HIF-2a | 786-0 RCC cells HIF-2a reporter, luciferase luminescence, overnight | inhibition, % at 18.8 µM | 360,000 compounds, 0.72% hits;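 active = inhibition of the luminescence signal of 40% or more relative to plate controls, in a single-dose primary screen at 18.75 µM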
TWEAK-Fn14 inh: inhibitors of TWEAK-Fn14 interaction signaling. TWEAK-stimulated Fn14 reporter cells, luciferase luminescence, 8 h. inhibition, % at 10 µM. 360,000 compounds, 2% hits; in the data active = inhibition above about 50%
CF NFkB inh: blocks PAF-induced NF-kB reporter in cystic fibrosis cells; KKLEB NF-kB-GFP reporter, GFP fluorescence overnight; inhibition, % at 5 µM; 360,000 compounds, 0.86% hits; AID 588850;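 active = at least 50% inhibition at 5 µM, scaled per plate between neutral and stimulator controls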;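 note: PAF is a Pseudomonas aeruginosa culture filtrate used as stimulus; plate controls were PAF-stimulated DMSO wells for no effect and unstimulated DMSO wells for full effect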
TROY signal inh: inhibitors of TROY-dependent NF-kB signaling. inhibition, % at 10 µM. 360,000 compounds, 0.98% hits. Q293 LMP1-TROYcd NF-kB luciferase reporter, 4 h. AID 1347056;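 active = compounds whose plate-normalised and pattern-corrected inhibition of the luciferase reporter signal at the single screening dose is 50% or more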
Peg3 prom inh-1: inhibitors of Peg3 promoter. HeLa PEG-Prom luciferase reporter, luminescence, overnight. inhibition, % at 20 µM. 360,000 compounds, 1.7% hits. AID 588405;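 active = inhibition of at least 50% at 20 µM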
KKLEB cytotox: CF airway cell cytotoxicity counter-screen; 360,000 compounds, 0.36% hits; KKLEB CF airway cells viability, ATPlite luminescence, overnight; stronger effect = lower value; cells stimulated with P. aeruginosa culture filtrate; activity change (cytotoxicity), % at 5 µM;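 active = corrected activity change at or below -50% at 5 µM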
Peg3 prom inh-2: confirmation of Peg3 promoter inhibitors. 1,300 compounds, 84% hits. shares compounds with Peg3 prom inh-1. inhibition, % at 20 µM. HeLa PEG-Prom luciferase reporter, luminescence, overnight. AID 602417;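 active = at 20 µM dose, 40% or more inhibition averaged across four replicates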
CF NFkB conf: CF NF-kB inhibition confirmation, single concentration; KKLEB CF airway cells, PAF-induced NF-kB-GFP fluorescence, overnight; 1,300 compounds, 64% hits; shares compounds with CF NFkB inh; inhibition, % at 5 µM; AID 602472; in the data active = inhibition above about 40%;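 note: stimulus PAF is a Pseudomonas aeruginosa filtrate and not platelet activating factor; plate controls were DMSO wells with stimulus for no effect and unstimulated DMSO wells for full effect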
Mdm2 MdmX conf: confirmation of inhibitors of human Mdm2/MdmX interaction, set 2. shares compounds with HIF-2a block. SaOS-2 split-luciferase Mdm2/MdmX complementation, luminescence. inhibition, % at 8 µM. 740 compounds, 99% hits. AID 504601;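 active = mean inhibition of the luminescence signal across two replicates at or above 26 percent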
Target sequence (O15151 whole entry, looked up): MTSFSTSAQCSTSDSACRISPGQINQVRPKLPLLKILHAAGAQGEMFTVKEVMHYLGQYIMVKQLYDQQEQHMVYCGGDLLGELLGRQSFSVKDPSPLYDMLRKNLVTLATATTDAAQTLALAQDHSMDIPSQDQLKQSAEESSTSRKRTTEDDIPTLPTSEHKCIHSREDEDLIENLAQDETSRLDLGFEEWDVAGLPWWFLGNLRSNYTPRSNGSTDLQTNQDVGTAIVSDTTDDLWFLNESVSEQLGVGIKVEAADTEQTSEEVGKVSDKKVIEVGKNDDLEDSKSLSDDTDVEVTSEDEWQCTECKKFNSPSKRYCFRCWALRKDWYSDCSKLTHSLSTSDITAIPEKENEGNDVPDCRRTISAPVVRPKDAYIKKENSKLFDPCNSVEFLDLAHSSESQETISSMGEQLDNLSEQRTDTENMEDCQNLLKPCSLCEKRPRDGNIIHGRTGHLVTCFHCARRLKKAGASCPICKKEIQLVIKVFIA
Target sequence (Q00987 whole entry, looked up): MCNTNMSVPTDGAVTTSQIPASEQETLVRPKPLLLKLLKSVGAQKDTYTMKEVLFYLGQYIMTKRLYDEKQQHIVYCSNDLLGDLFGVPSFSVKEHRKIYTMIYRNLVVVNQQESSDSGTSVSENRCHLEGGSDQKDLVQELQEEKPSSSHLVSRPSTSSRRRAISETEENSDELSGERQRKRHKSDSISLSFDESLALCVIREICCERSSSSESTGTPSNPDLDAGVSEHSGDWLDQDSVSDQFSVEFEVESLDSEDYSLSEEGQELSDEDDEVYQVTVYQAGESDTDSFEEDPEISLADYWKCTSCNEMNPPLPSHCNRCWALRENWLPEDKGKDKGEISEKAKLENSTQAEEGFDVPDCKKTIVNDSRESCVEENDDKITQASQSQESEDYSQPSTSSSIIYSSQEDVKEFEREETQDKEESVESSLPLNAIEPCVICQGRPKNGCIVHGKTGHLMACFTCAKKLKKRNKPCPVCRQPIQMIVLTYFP
HIF-2a inh conf: confirmation of HIF-2a inhibitors. 786-0 RCC cells, HIF-2a luciferase reporter luminescence, overnight. inhibition, % at 18.8 µM. 1,800 compounds, 56% hits. shares compounds with HIF-2a block;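 active = mean inhibition across four replicates of at least 40 percent at the single tested concentration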
HIF-1a counter: HIF-1a inhibition counter-screen for HIF-2a hits; shares compounds with HIF-2a block; MiaPaCa-2 HIF-1a luciferase reporter, desferoxamine, overnight; inhibition, % at 18.8 µM; 1,800 compounds, 72% hits; AID 651589;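 active = mean inhibition of the reporter signal across four replicates at the single tested dose of 50% or more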
* = called active by the depositor; nt = no result shown. This is a sample that favours compounds with a hit; in the whole collection about 4% have one here.

SMILES	HIF-2a block	TWEAK-Fn14 inh	CF NFkB inh	TROY signal inh	Peg3 prom inh-1	KKLEB cytotox	Peg3 prom inh-2	HIF-2a inh conf	HIF-1a counter	others
Cc1cc(C(=O)COc2ccccc2C(N)=O)c(C)n1CC1CCCO1 (configuration not stated)	-75	15	-6	4	-52	-17	nt	nt	nt
O=C(Nc1ccc(N2CCN(c3ccc(C(F)(F)F)cn3)CC2)nc1)c1cccs1	10	-13	15	17	-2	3	nt	nt	nt
COc1ccc(/C=C2\SC(=S)N(CCCC(=O)N3CCOCC3)C2=O)cc1OC	-5	22	17	-2	0	5	nt	nt	nt
COc1ccccc1CCNC(=O)C1CCN(c2nnc(C)c3c(C)n(-c4ccc(C)cc4)nc23)CC1	40*	-21	-20	-3	89*	-35	78*	27	82*
OCCN1CCN(CC(O)COc2ccc(Cl)cc2)CC1 (configuration not stated)	14	6	4	-3	13	0	nt	nt	nt
COC(=O)c1ccc2nc(Nc3nc4ccc(F)cc4s3)sc2c1	89*	92*	-10	79*	79*	1	90*	98*	88*
O=C(N/N=C/c1cccs1)c1n[nH]c2c1CCCC2	47*	93*	11	68*	78*	-7	56*	65*	57*
Cc1oc(-c2ccc3c(c2)OCCO3)cc1C(=O)O	81*	106*	9	84*	96*	-6	89*	92*	92*
Cc1ccc(S(=O)(=O)N2CCOCC2)cc1-c1n[nH]c(=S)n1-c1ccccc1	6	2	8	-1	4	3	nt	nt	nt
O=C(O)c1ccc(N/N=C/c2ccc3c(c2)OCO3)cc1	86*	102*	1	82*	94*	0	82*	90*	88*
CC(=O)Nc1cncc(-c2ccccc2N(C)C)n1	9	-15	-14	-25	-3	17	nt	nt	nt
Nc1ccc(C=C2C=Cc3ccccc32)cc1	-120	31	-25	-41	-246	-5	nt	nt	nt
Cc1cc(C)c(C)c(S(=O)(=O)N2CCCN(C)CC2)c1C	12	8	-2	19	-3	5	nt	nt	nt
CCOC(=O)N1CCN(S(=O)(=O)c2ccc(C(=O)NNc3nc4cc(C)cc(C)c4s3)cc2)CC1	13	-19	-5	10	46	11	nt	nt	nt
O=C1CCC2S/C(=C/Nc3ccc(C(F)(F)F)cc3)C(=O)N12 (configuration not stated)	97*	86*	-4	-37	67*	5	89*	98*	105*
CCc1ccc(CNC(=O)CCS(=O)(=O)Cc2ccc(C)cc2)cc1	8	-6	-14	-23	-4	1	nt	nt	nt
c1ccc(CN2CCC(Nc3nc(-c4cccnc4)nc4ccccc34)CC2)cc1	42*	-87	-6	-2	100*	-38	70*	21	79*
O=C(NCCc1ccccc1)c1ccc2c(c1)OCCCO2	92*	101*	3	84*	108*	-52*	94*	nt	nt	Mdm2 MdmX conf=99*
Cc1cc(C(=O)N/N=C/C(Cl)=C/c2ccccc2)c(C)o1	-220	-32	-7	-24	-121	2	nt	nt	nt
Cc1ccc(C(=O)CN2C(=O)c3ccccc3S2(=O)=O)cc1	87*	99*	-8	83*	81*	3	79*	87*	82*
CCCNC(=O)COC(=O)c1ccccc1C(=O)c1ccc(Cl)c([N+](=O)[O-])c1	83*	99*	101*	67*	106*	-31	99*	42*	104*	CF NFkB conf=109*;Mdm2 MdmX conf=103*
N/C(=N\OC(=O)c1ccc([N+](=O)[O-])cc1Cl)c1ccccn1	41*	94*	-25	67*	50*	-30	21	28	62*
N#CC(C#N)=C1C=CC=CN1/C(=C\c1ccco1)C(=O)c1ccc(Cl)cc1	94*	97*	85*	86*	104*	-50	100*	98*	97*	CF NFkB conf=10
Cc1ccccc1OCC(O)CNC1CCC(NCC(O)COc2ccccc2C)CC1 (configuration not stated)	93*	-37	38	11	101*	-37	99*	21	105*	Mdm2 MdmX conf=103*
CCCC(=O)NC(c1ccccc1)c1ccc2cccnc2c1O (configuration not stated)	6	13	-9	12	53*	0	63*	nt	nt	Mdm2 MdmX conf=80*
SMILES	HIF-2a block	TWEAK-Fn14 inh	CF NFkB inh	TROY signal inh	Peg3 prom inh-1	KKLEB cytotox	Peg3 prom inh-2	HIF-2a inh conf	HIF-1a counter	others
O=c1c2ccccc2oc2cc(C#CC3(O)CCCCC3)ccc12	44*	101*	4	87*	60*	-42	59*	73*	97*
O=Nc1c(O)ccc2cc(S(=O)(=O)O)ccc12	76*	22	14	-13	62*	-5	68*	82*	12
CC(CCc1ccccc1)NC(=O)COC(=O)c1ccc(S(C)(=O)=O)c([N+](=O)[O-])c1 (configuration not stated)	50*	71*	91*	70*	102*	-64*	97*	38	97*	Mdm2 MdmX conf=102*
CC(C)(C)c1ccc(/C=N/Nc2ccc(C(=O)O)cc2)cc1	74*	93*	18	59*	80*	-2	73*	76*	33
CSCC[C@H](NC(=O)Cc1c(C)c2cc3c(C)c(C)oc3cc2oc1=O)C(=O)N[C@@H](C(=O)O)c1ccccc1	0	7	3	4	-7	2	nt	nt	nt
O=[N+]([O-])c1cc(S(=O)(=O)N2CCCC2)ccc1O	19	0	-11	-19	0	4	nt	nt	nt
C[C@@H]1CN([C@H](C)CO)C(=O)c2cc(Br)cnc2O[C@@H]1CN(C)C(=O)c1ccccc1	-4	4	15	-5	6	2	nt	nt	nt
Cc1nnc(NC(=O)c2sc3ccccc3c2Cl)s1	-90	46	-14	-21	-82	-19	nt	nt	nt
COc1ccc(C2CC(c3ccccc3)=NN2C(=O)COC(=O)c2ccc(Cl)nc2)cc1 (configuration not stated)	-66	-65	2	-110	-68	-5	nt	nt	nt
Cc1ccc(C(=O)n2c(N)nc3ccccc32)cc1	42*	99*	-4	73*	80*	-49	28	69*	87*

Screening data: PubChem BioAssay, Sanford-Burnham Center for Chemical Genomics
